Screening data (PubChem)
Compounds with a hit are over-represented: about 5.9% of the library has one in this group of screens.
ABHD5-PLIN5 inh = blocks binding of human ABHD5 to perilipin-5; Q00G26+Q8WTS1; Split G. princeps luciferase complementation, luminescence, 4 h; inhibition, % at 4 µM; 360,000 tested, 0.78% active;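 active = inhibition above the mean inhibition across every tested compound plus 3 SD, cut at about 22% in these data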;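 also: 0% = DMSO only wells and the 100% control is not disclosed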
LANA-H2A inh = blocks KSHV LANA binding to histone H2A/H2B; Q9QR71; cell-free LANA-H2A/H2B peptide, fluorescence polarization; inhibition, % (concentration not given with the values); 320,000 tested, 0.6% active; AID 2629; in the data active = inhibition mostly above about 10%, no sharp cut-off; inactive = mostly below about 6.7%
Rtt109 HAT inh = inhibitors of Candida albicans Rtt109/Vps75 histone acetyltransferase; inhibition, % at 34.9 µM; purified Rtt109/Vps75, ThioGlo CoA-SH fluorescence, 4 h; Q5AAJ8; 330,000 tested, 0.16% active; AID 540336;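 active = inhibition of at least 50% in every replicate; inconclusive = best replicate reaches 50% inhibition but some replicates fall short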
PRMT1 inh = inhibitors of human PRMT1; Q99873; 370,000 tested, 1.3% active; AID 652257; inhibition, % at 2.79 µM; recombinant PRMT1, activity-based probe fluorescence polarization;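 active = inhibition above about 21% made by adding two undisclosed values, limit read from the data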
ALR H2O2 inh = human ALR oxidase inhibition via reduced H2O2; P55789; purified ALR, DTT oxidation, H2O2 HRP-luminol luminescence; inhibition, % (test concentration not listed); 290,000 tested, 3.8% active; AID 485317;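 active = mean replicate inhibition above about 79%, with every replicate also reaching it, limit read from the data; inconclusive = only one of the two criteria met; inactive = mean below limit and not every replicate reaching it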
rCAG RNA binder = binds r(CAG) RNA repeats; 370,000 tested, 1.3% active; AID 651821; r(CAG) RNA repeat, TO-PRO-1 dye displacement fluorescence; inhibition, % at 3 µM;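 active = inhibition above the plate cutoff, the mean of all test compounds on that plate plus 3 SD, cut at about 35% in these data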;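 also: 0% = DMSO alone and 100% = 100 µM mitoxantrone as full dye displacement; higher means more dye released from RNA so lower well fluorescence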
Starred values were filed as active, the others as inactive; i = inactive; u = inconclusive; x = not tested or not shown; + = active, no number.

SMILES	ABHD5-PLIN5 inh	LANA-H2A inh	Rtt109 HAT inh	PRMT1 inh	ALR H2O2 inh	rCAG RNA binder
NC(=O)C1CCN(C(=O)N2c3ccccc3Sc3ccccc32)CC1	3	3	4	1	80*	-3
COc1cccc(CNS(=O)(=O)c2ccccc2Br)c1	x	x	x	-1	x	4
Cc1cc(=O)oc2cc3c(cc12)OCCN3	-2	-1	i	2	97*	-1
O=C1c2ccccc2C(=O)N1CCCSc1nc2ccccc2o1	-7	15*	2	2	0	-2
COc1ccc(Nc2nc(C(=O)NCCCN3CCOCC3)cs2)cc1	-8	11	9	5	83*	-5
CCOc1cc(CNc2ccc(N3CCOCC3)cc2)cc(Br)c1OCC	-11	-1	-1	2	99*	5
COc1cc(CN2CCC(Cc3ccccc3)CC2)cc([N+](=O)[O-])c1O	-3	20*	-13	1	-3	1
CC(c1ccccc1)c1nnc(NC(=O)Nc2ccccc2F)s1 (stereo not given)	-3	-1	8	6	1	10
COc1ccccc1-n1c(=S)[nH]c2c(sc(=S)n2-c2ccccc2)c1=O	-7	0	-6	83*	1	4
Cc1cccc(NC(=O)/C=C/c2ccc([N+](=O)[O-])s2)c1	2	-2	-3	-3	x	2
O=c1c2ccccc2nc(COc2ccccc2)n1/N=C/c1ccc(O)cc1O	-1	-1	-5	5	77*	11
COCCn1nnnc1C(c1ccccc1)N1CCN(C)CC1 (stereo not given)	10	0	8	1	-11	-2
O=C(c1ccc(OCC2CCCO2)cc1)N1CCN(c2ccccc2)CC1 (stereo not given)	8	-3	11	1	98*	-6
CCOC(=O)COc1ccc(/C=C2/C(=O)NN(c3ccc(F)cc3)C2=O)cc1OC	5	-2	9	3	65	3
COC(=O)c1ccc(CSc2nc3ccc(Cl)cc3[nH]2)o1	-5	-5	0	3	97*	3
C/C(O)=C\c1nc2ccccc2oc1=O	-8	2	4	7	95*	3
CCOC(=O)C1(Cc2cccc(Cl)c2)CCCN(C(=O)c2ccoc2C)C1 (stereo not given)	4	95*	5	3	14	-8
COc1cc(/C=C/C(=O)OCC(=O)NC(=O)NC(C)C)cc(S(=O)(=O)N2CCc3ccccc32)c1OC	6	26*	20	-4	-4	4
CCOC(=O)C1(Cc2ccccc2C(F)(F)F)CCN(CCCn2cccn2)CC1	-6	14*	4	-3	-27	-12
COc1cc(NC(=O)CSc2ccc(-c3ccco3)nn2)cc(OC)c1	7	-1	-1	20	98*	13
Cc1nc(C)c(-c2csc(Nc3ccc(S(N)(=O)=O)cc3)n2)s1	2	2	0	4	-1	5
CN1C(=O)CC(C(=O)O)SC1=Nc1cc(Cl)c(O)c(Cl)c1 (stereo not given)	2	3	x	0	99*	3
Fc1ccc(Nc2nc(N3CCOCC3)c3ccccc3n2)cc1	0	3	6	2	93*	1
CCCCc1ccc(NC(=O)COC(=O)c2ccc3ncsc3c2)cc1	-8	x	x	4	x	3
O=C(N[C@H]1CC[C@H](CCNS(=O)(=O)c2ccc(Cl)cc2)O[C@@H]1CO)c1cccc(F)c1	4	x	x	8	x	2
SMILES	ABHD5-PLIN5 inh	LANA-H2A inh	Rtt109 HAT inh	PRMT1 inh	ALR H2O2 inh	rCAG RNA binder
CC1CN(C2CCCCC2)c2nc3c(c(=O)[nH]c(=O)n3C)n2C1 (stereo not given)	10	-1	1	1	95*	-2
Oc1ccc(/C=N/n2c(-c3ccccc3)n[nH]c2=S)cc1	-8	3	12	6	17	2
O=C(CSc1n[nH]c(=O)[nH]c1=O)Nc1ccc(SC(F)F)cc1	-8	-1	0	16	99*	11
CCCCCn1c(NC(=O)c2ccco2)c(S(=O)(=O)c2ccc(C)cc2)c2nc3ccccc3nc21	-10	-1	1	15	-39	18
CCc1ccc(-n2cc(-c3ccc([N+](=O)[O-])cc3)[nH]c2=S)cc1	-15	2	-2	4	-7	10
CCCC[C@H]1C2CC(OC(=O)NCCCC(=O)OCC)C(C2)[C@H]2CCCCN21 (stereo not given in full)	x	x	x	6	x	1
